About 2,000 (36%) of roughly 5,500 compounds were called active. Not shown: some 18% with an inconclusive outcome. No stated cut-off is given here; in the data, active means normalized growth mostly below about 0.91 (no sharp cut-off); inconclusive means no clear call, values can overlap the other calls; inactive means mostly above about 0.92. The list shows a part of the results.
Test: chemical genetic growth profiling, strain panel (AID 1159580);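 further: tested at 20 µM; growth read once vehicle control cultures reached saturation at 30 °C; 1 = growth at the plate median or of vehicle wells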
Conditions: growth OD

Measured: normalized growth

Cc1cc(=O)[nH]c(=S)[nH]1
inactive: S. cerevisiae deletion strains, locus YJR075W, strain HOC1, stronger effect = lower value 1.02 | S. cerevisiae deletion strains, locus YKL009W, strain mrt4, stronger effect = lower value 0.999 | S. cerevisiae deletion strains, locus YKL068W, stronger effect = lower value 1 | S. cerevisiae deletion strains, locus YKL085W, strain MDH1 (second series), stronger effect = lower value 0.977 | S. cerevisiae deletion strains, locus YKL085W, strain MDH1, stronger effect = lower value 0.977 | S. cerevisiae deletion strains, locus YKL160W, strain elf1, stronger effect = lower value 0.974 | S. cerevisiae deletion strains, locus YKL190W, strain CNB1, stronger effect = lower value 1 | S. cerevisiae deletion strains, locus YKR001C, strain vps1, stronger effect = lower value 1.01 | S. cerevisiae deletion strains, locus YKR026C, strain gcn3, stronger effect = lower value 0.992 | S. cerevisiae deletion strains, locus YKR091W, strain srl3, stronger effect = lower value 0.967 | S. cerevisiae deletion strains, locus YLL001W, strain dnm1, stronger effect = lower value 1.01 | S. cerevisiae deletion strains, locus YLL026W, stronger effect = lower value 0.979 | S. cerevisiae deletion strains, locus YLL041C, strain sdh2, stronger effect = lower value 0.978 | S. cerevisiae deletion strains, locus YLR027C, strain aat2, stronger effect = lower value 0.973 | S. cerevisiae deletion strains, locus YLR039C, strain RIC1, stronger effect = lower value 1.03 | S. cerevisiae deletion strains, locus YLR058C, strain SHM2, stronger effect = lower value 1.01 | S. cerevisiae deletion strains, locus YLR102C, strain apc9, stronger effect = lower value 1 | S. cerevisiae deletion strains, locus YLR113W, strain HOG1, stronger effect = lower value 1.03 | S. cerevisiae deletion strains, locus YLR221C, strain rsa3, stronger effect = lower value 0.973 | S. cerevisiae deletion strains, locus YLR258W, strain gsy2, stronger effect = lower value 0.98 | S. cerevisiae deletion strains, locus YLR262C, strain YPT6 (second series), stronger effect = lower value 0.981 | S. cerevisiae deletion strains, locus YLR262C, strain YPT6, stronger effect = lower value 1.07 | S. cerevisiae deletion strains, locus YLR268W, strain sec22, stronger effect = lower value 1.08 | S. cerevisiae deletion strains, locus YLR320W, strain mms22, stronger effect = lower value 0.956 | S. cerevisiae deletion strains, locus YLR330W, strain CHS5, stronger effect = lower value 1.01 | S. cerevisiae deletion strains, locus YLR342W, strain FKS1 (second series), stronger effect = lower value 1 | S. cerevisiae deletion strains, locus YLR342W, strain FKS1, stronger effect = lower value 0.985 | S. cerevisiae deletion strains, locus YLR357W, strain rsc2, stronger effect = lower value 0.944 | S. cerevisiae deletion strains, locus YLR370C, strain arc18, stronger effect = lower value 0.973 | S. cerevisiae deletion strains, locus YLR371W, strain rom2, stronger effect = lower value 1.02 | S. cerevisiae deletion strains, locus YLR384C, strain iki3, stronger effect = lower value 0.989 | S. cerevisiae deletion strains, locus YLR418C, strain cdc73, stronger effect = lower value 1.02 | S. cerevisiae deletion strains, locus YML016C, strain PPZ1, stronger effect = lower value 1.01 | S. cerevisiae deletion strains, locus YML032C, strain rad52, stronger effect = lower value 1.04 | S. cerevisiae deletion strains, locus YML120C, strain ndi1, stronger effect = lower value 0.972 | S. cerevisiae deletion strains, locus YML124C, strain tub3, stronger effect = lower value 1 | S. cerevisiae deletion strains, locus YMR058W, strain fet3, stronger effect = lower value 0.976 | S. cerevisiae deletion strains, locus YMR078C, strain ctf18, stronger effect = lower value 1.01 | S. cerevisiae deletion strains, locus YMR125W, strain sto1, stronger effect = lower value 0.933 | S. cerevisiae deletion strains, locus YMR129W, stronger effect = lower value 0.969 | S. cerevisiae deletion strains, locus YMR205C, strain PFK2, stronger effect = lower value 0.976 | S. cerevisiae deletion strains, locus YMR223W, strain ubp8, stronger effect = lower value 0.989 | S. cerevisiae deletion strains, locus YMR231W, strain pep5, stronger effect = lower value 1 | S. cerevisiae deletion strains, locus YMR263W, strain SAP30, stronger effect = lower value 1.03 | S. cerevisiae deletion strains, locus YMR307W, strain GAS1, stronger effect = lower value 1.05 | S. cerevisiae deletion strains, locus YNL067W, strain RPL9B, stronger effect = lower value 1.02 | S. cerevisiae deletion strains, locus YNL071W, strain lat1, stronger effect = lower value 0.963 | S. cerevisiae deletion strains, locus YNL128W, strain TEP1, stronger effect = lower value 1 | S. cerevisiae deletion strains, locus YNL153C, strain GIM3, stronger effect = lower value 1.03 | S. cerevisiae deletion strains, locus YNL183C, strain NPR1, stronger effect = lower value 0.977 | S. cerevisiae deletion strains, locus YNL209W, strain ssb2, stronger effect = lower value 0.973 | S. cerevisiae deletion strains, locus YNL233W, strain BNI4, stronger effect = lower value 1.02 | S. cerevisiae deletion strains, locus YNL250W, strain rad50, stronger effect = lower value 1.01 | S. cerevisiae deletion strains, locus YNL271C, strain bni1, stronger effect = lower value 1.01 | S. cerevisiae deletion strains, locus YNL298W, strain CLA4, stronger effect = lower value 1.01 | S. cerevisiae deletion strains, locus YNL307C, strain MCK1, stronger effect = lower value 1.01 | S. cerevisiae deletion strains, locus YNL322C, strain KRE1 (second series), stronger effect = lower value 0.969 | S. cerevisiae deletion strains, locus YNL322C, strain KRE1, stronger effect = lower value 1 | S. cerevisiae deletion strains, locus YNR049C, strain mso1, stronger effect = lower value 0.978 | S. cerevisiae deletion strains, locus YNR052C, strain pop2, stronger effect = lower value 1.01 | S. cerevisiae deletion strains, locus YOL006C, strain TOP1, stronger effect = lower value 1.08 | S. cerevisiae deletion strains, locus YOL012C, strain htz1 1.27 | S. cerevisiae deletion strains, locus YOL147C, strain pex11, stronger effect = lower value 1 | S. cerevisiae deletion strains, locus YOR001W, strain rrp6, stronger effect = lower value 0.975 | S. cerevisiae deletion strains, locus YOR061W, strain CKA2, stronger effect = lower value 1.01 | S. cerevisiae deletion strains, locus YOR069W, strain VPS5, stronger effect = lower value 1.01 | S. cerevisiae deletion strains, locus YOR070C, strain gyp1, stronger effect = lower value 0.987 | S. cerevisiae deletion strains, locus YOR080W, strain dia2, stronger effect = lower value 0.965 | S. cerevisiae deletion strains, locus YOR083W, strain WHI5, stronger effect = lower value 0.964 | S. cerevisiae deletion strains, locus YOR106W, strain vam3, stronger effect = lower value 0.999 | S. cerevisiae deletion strains, locus YOR136W, strain idh2, stronger effect = lower value 1 | S. cerevisiae deletion strains, locus YOR144C, strain elg1, stronger effect = lower value 1 | S. cerevisiae deletion strains, locus YOR184W, strain ser1, stronger effect = lower value 1.01 | S. cerevisiae deletion strains, locus YOR231W, strain MKK1, stronger effect = lower value 1.03 | S. cerevisiae deletion strains, locus YOR265W, strain rbl2, stronger effect = lower value 0.98 | S. cerevisiae deletion strains, locus YOR270C, strain vph1, stronger effect = lower value 0.976 | S. cerevisiae deletion strains, locus YOR290C, strain snf2, stronger effect = lower value 0.94 | S. cerevisiae deletion strains, locus YOR316C, strain cot1, stronger effect = lower value 1.01 | S. cerevisiae deletion strains, locus YPL051W, strain arl3, stronger effect = lower value 0.982 | S. cerevisiae deletion strains, locus YPL055C, strain LGE1, stronger effect = lower value 1 | S. cerevisiae deletion strains, locus YPL078C, strain atp4, stronger effect = lower value 0.973 | S. cerevisiae deletion strains, locus YPL106C, strain sse1, stronger effect = lower value 0.919 | S. cerevisiae deletion strains, locus YPL240C, strain hsp82, stronger effect = lower value 0.958 | S. cerevisiae deletion strains, locus YPL241C, strain CIN2, stronger effect = lower value 1.01 | S. cerevisiae deletion strains, locus YPL256C, strain CLN2, stronger effect = lower value 1.12 | S. cerevisiae deletion strains, locus YPR119W, strain clb2, stronger effect = lower value 1 | S. cerevisiae deletion strains, locus YPR141C, strain kar3, stronger effect = lower value 1 | S. cerevisiae deletion strains, locus YPR163C, strain tif3, stronger effect = lower value 1.01 | S. cerevisiae deletion strains, locus YPR167C, strain met16, stronger effect = lower value 1.01 | S. cerevisiae deletion strains, strain wtn01, stronger effect = lower value 1.03 | S. cerevisiae strains, strain wild type, stronger effect = lower value 1.01
active: S. cerevisiae deletion strains, locus YNL248C, strain rpa49, stronger effect = lower value 0.872

Source: PubChem BioAssay AID1159580 (chemical genetic matrix, 2015)
